Assay results: PubChem BioAssay AID1159580 (chemical genetic matrix, 2015)
Values joined by “and” are separate entries in the source; they are usually repeats but may differ in a detail not shown here. Identical values can stand only once. About 2,000 (36%) of roughly 5,500 compounds were called active. Roughly 18% stayed inconclusive and do not appear here. Cut-off read from the data, not from the text of the source: active = normalized growth mostly below about 0.91 (no sharp cut-off); inconclusive = no clear call, values can overlap the other calls; inactive = mostly above about 0.92. The list shows a part of the results.

Test: chemical genetic growth profiling, strain panel (AID 1159580);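 note: tested at 20 µM; growth read once vehicle control cultures reached saturation at 30 °C; 1 = growth at the plate median or of vehicle wells; lower values mean less growth of the strain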
Conditions: S. cerevisiae deletion strains, growth OD

Measured: normalized growth

COC(=O)C1=C(C)NC(C)=C(C(=O)OCCN(C)Cc2ccccc2)C1c1cccc([N+](=O)[O-])c1 (stereo not given)
inactive: locus YAL013W, strain DEP1, stronger effect = lower value 1 | locus YAL021C, strain ccr4, stronger effect = lower value 0.98 | locus YAL026C, strain drs2, stronger effect = lower value 0.979 | locus YAL030W, strain snc1, stronger effect = lower value 1.01 | locus YAL040C, strain CLN3, stronger effect = lower value 1.02 | locus YBL061C, strain skt5, stronger effect = lower value 0.984 | locus YBR009C, strain hhf1, stronger effect = lower value 0.984 | locus YBR021W, strain FUR4, stronger effect = lower value 0.935 | locus YBR023C, strain chs3, stronger effect = lower value 0.989 | locus YBR171W, strain sec66, stronger effect = lower value 0.986 | locus YBR229C, strain ROT2, stronger effect = lower value 0.952 | locus YBR231C, strain swc5, stronger effect = lower value 0.978 | locus YBR279W, strain paf1, stronger effect = lower value 0.975 | locus YCL011C, strain gbp2, stronger effect = lower value 0.969 | locus YCL016C, strain dcc1, stronger effect = lower value 0.982 | locus YCL029C, strain bik1, stronger effect = lower value 0.981 | locus YCL061C, strain MRC1 (second series), stronger effect = lower value 0.972 | locus YCL069W, strain vba3, stronger effect = lower value 1 | locus YCR088W, strain abp1, stronger effect = lower value 0.984 | locus YDL005C, strain med2, stronger effect = lower value 0.986 | locus YDL035C, strain GPR1, stronger effect = lower value 0.983 | locus YDL040C, strain nat1, stronger effect = lower value 0.973 | locus YDL074C, strain BRE1, stronger effect = lower value 0.917 | locus YDL101C, strain DUN1, stronger effect = lower value 0.979 | locus YDL134C, strain PPH21, stronger effect = lower value 0.976 | locus YDL185W, strain tfp1, stronger effect = lower value 0.977 | locus YDL192W, strain arf1, stronger effect = lower value 0.992 | locus YDR001C, strain nth1, stronger effect = lower value 0.974 | locus YDR069C, strain doa4, stronger effect = lower value 0.977 | locus YDR101C, strain arx1, stronger effect = lower value 0.986 | locus YDR137W, strain rgp1, stronger effect = lower value 1.02 | locus YDR150W, strain NUM1, stronger effect = lower value 0.977 and 0.972 | locus YDR159W, strain sac3, stronger effect = lower value 0.93 | locus YDR162C, strain NBP2, stronger effect = lower value 1 | locus YDR195W, strain ref2 0.96 | locus YDR297W, strain sur2, stronger effect = lower value 0.972 | locus YDR318W, strain mcm21, stronger effect = lower value 0.944 | locus YDR334W, strain swr1, stronger effect = lower value 0.925 | locus YDR335W, strain msn5, stronger effect = lower value 0.986 | locus YDR363W, strain ESC2, stronger effect = lower value 1.03 | locus YDR388W, stronger effect = lower value 0.993 | locus YDR392W, strain spt3, stronger effect = lower value 0.968 | locus YDR502C, strain sam2, stronger effect = lower value 0.981 | locus YEL003W, strain gim4, stronger effect = lower value 0.996 | locus YEL037C, strain rad23, stronger effect = lower value 0.981 | locus YEL061C, strain CIN8 (second series), stronger effect = lower value 0.99 | locus YEL061C, strain CIN8, stronger effect = lower value 0.994 | locus YER002W, strain NOP16, stronger effect = lower value 1.01 | locus YER015W, strain faa2, stronger effect = lower value 0.988 | locus YER016W, strain bim1, stronger effect = lower value 0.983 | locus YER110C, stronger effect = lower value 0.976 | locus YER111C, strain swi4, stronger effect = lower value 0.989 | locus YER155C, strain BEM2 (second series), stronger effect = lower value 0.968 | locus YER155C, strain BEM2, stronger effect = lower value 0.99 | locus YER167W, strain BCK2, stronger effect = lower value 0.994 | locus YFR010W, strain ubp6, stronger effect = lower value 0.978 | locus YGL078C, strain dbp3, stronger effect = lower value 0.979 | locus YGL086W, strain mad1, stronger effect = lower value 0.986 | locus YGL167C, strain pmr1, stronger effect = lower value 1.05 | locus YGL173C, strain kem1, stronger effect = lower value 0.982 | locus YGL227W, strain vid30, stronger effect = lower value 0.989 | locus YGL240W, strain doc1, stronger effect = lower value 0.97 | locus YGL248W, strain PDE1, stronger effect = lower value 0.991 | locus YGL253W, strain hxk2, stronger effect = lower value 0.988 | locus YGR078C, strain PAC10, stronger effect = lower value 0.955 | locus YGR135W, strain pre9, stronger effect = lower value 0.972 | locus YGR229C, strain SMI1, stronger effect = lower value 0.982 | locus YGR252W, strain gcn5, stronger effect = lower value 0.902 | locus YHR013C, strain ard1, stronger effect = lower value 0.978 | locus YHR027C, strain rpn1, stronger effect = lower value 0.983 | locus YHR030C, strain SLT2, stronger effect = lower value 0.987 and 0.976 | locus YHR079C, strain IRE1 (second series), stronger effect = lower value 0.982 | locus YHR079C, strain IRE1, stronger effect = lower value 0.949 | locus YHR094C, strain hxt1, stronger effect = lower value 0.988 | locus YHR129C, strain ARP1, stronger effect = lower value 0.994 | locus YHR142W, strain chs7, stronger effect = lower value 1.02 | locus YHR200W, strain rpn10, stronger effect = lower value 0.989 | locus YIL066C, strain RNR3, stronger effect = lower value 0.973 | locus YIL073C, strain SPO22, stronger effect = lower value 1.12 | locus YIL125W, strain kgd1, stronger effect = lower value 0.99 | locus YIR030C, strain dcg1, stronger effect = lower value 0.979 | locus YJL092W, strain hpr5, stronger effect = lower value 0.996 | locus YJL095W, strain BCK1 (second series), stronger effect = lower value 0.983 | locus YJL095W, strain BCK1, stronger effect = lower value 0.988 and 0.979 | locus YJL115W, strain asf1, stronger effect = lower value 0.989 | locus YJL129C, strain trk1, stronger effect = lower value 0.959 | locus YJL134W, strain LCB3, stronger effect = lower value 0.987 | locus YJL154C, strain vps35, stronger effect = lower value 0.971 | locus YJL164C, strain tpk1, stronger effect = lower value 0.998 | locus YJL166W, strain qcr8, stronger effect = lower value 0.993 | locus YJL168C, strain set2, stronger effect = lower value 1 | locus YJL187C, strain SWE1 (second series), stronger effect = lower value 0.973 | locus YJL187C, strain SWE1, stronger effect = lower value 0.993 | locus YJR043C, strain POL32, stronger effect = lower value 0.997 | locus YJR066W, strain TOR1, stronger effect = lower value 0.917
